Source: PubChem BioAssay AID1224904 (Broad Institute, 2016)
Among all 37,000 compounds or so, about 290 (0.78%) were called active. Inconclusive results (about 10%) are left out.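 The calls were made as follows: active = mean inhibition of at least 10% in the main channel, exceeding the control channel by a set limit; inconclusive = inhibition of 10% or more but channel gap under a set limit; inactive = mean inhibition below 10%.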 Shown is part of a subset that was picked to be rich in actives.

Experiment: DUX4 transcriptional activity inhibition in cells – 293T cells, Gaussia and Italica luciferase, primary screen (AID 1224904);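 as to activity change, negative = inhibition: 0% = median of neutral control wells and -100% = median of positive control wells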
Conditions: 293T-iDUX4 ZSCAN4-Gaussia luciferase reporter, 24 h, stronger effect = lower value, concentration not given here; for Gaussia minus Italica difference: measured here: selective DUX4 reporter inhibition
[1] = measured here: Italica tet-on control reporter

| Structure (SMILES) | activity change, negative = inhibition | activity change, negative = inhibition [1] [%] | Gaussia minus Italica difference [%] |
| --- | --- | --- | --- |
| Cc1ccc(S(=O)(=O)N(C)C[C@H]2OCc3ccccc3-c3ccccc3C(=O)N([C@@H](C)CO)C[C@@H]2C)cc1 | 10.1% (inactive) | 2.48 | 7.63 |
| O=C(Nc1cccc(F)c1)N1CC(=O)N2[C@H](CO)[C@H](c3ccc(C#CC4CC4)cc3)[C@@H]2C1 | 2.91% (inactive) | -11.7 | 14.6 |
| CCCNC(=O)[C@@H]1[C@@H](CO)[C@@H]2Cn3c(ccc(C4=CCCCC4)c3=O)[C@H]1N2CCC | 0.23% (inactive) | -0.339 | 0.57 |
| O=C(C[C@@H]1C[C@H]2c3cc(NC(=O)Nc4ccccc4F)ccc3O[C@H]2[C@@H](CO)O1)NCc1ccncc1 | -1.77% (inactive) | 0.554 | -2.32 |
| COCC(=O)Nc1ccc2c(c1)C(=O)N(C)[C@@H]1CC[C@@H](CC(=O)NCCCN(C)C)O[C@@H]1CO2 | -2.75% (inactive) | -0.412 | -2.33 |
| O=C(C[C@@H]1CC[C@@H]2[C@H](COC[C@H](O)CN2C(=O)c2cccnc2)O1)NC1Cc2ccccc2C1 | 3.73% (inactive) | -3.66 | 7.39 |
| CCCNC(=O)N1C[C@@H](O)COC[C@H]2O[C@@H](CC(=O)NCCCN3CCOCC3)CC[C@@H]21 | -2.3% (inactive) | 5.46 | -7.76 |
| COCC(=O)N(C[C@H]1N[C@H](CO)[C@H]1c1ccc(C2=CCCCC2)cc1)C(C)C | 2.12% (inactive) | 3.71 | -1.6 |
| O=C(Cc1ccccc1)N1C[C@H]2[C@@H](c3ccccc31)[C@H](CO)N2C(=O)c1ccc(F)cc1 | 0.616% (inactive) | 2.82 | -2.21 |
| CN(C)c1ccc2c(c1)[C@H]1C[C@H](CC(=O)O)O[C@H](CO)[C@H]1O2 | 1.12% (inactive) | 6.76 | -5.64 |
| COc1ccc2c3c([nH]c2c1)[C@H](CO)N(C(=O)C1CCOCC1)CC31CN(S(C)(=O)=O)C1 | -4.43% (inactive) | 1.27 | -5.7 |
| N#C[C@@H]1N[C@@H](CO)[C@@H]1c1ccc(C#Cc2ccccc2F)cc1 | 0.819% (inactive) | 0.652 | 0.167 |
| O=C(C[C@H]1CC[C@@H]2[C@H](COC[C@H](O)CN2S(=O)(=O)c2ccccc2)O1)N1CCOCC1 | 7.87% (inactive) | 8.06 | -0.196 |
| CC(C)NC(=O)N1C[C@@H]2[C@H](c3ccccc31)[C@H](CO)N2C(=O)C1CCCC1 | -2.38% (inactive) | -1.49 | -0.893 |
| C[C@@H](O)C#Cc1ccc([C@@H]2[C@H](CO)N3CCCCN(S(=O)(=O)c4ccccc4)C[C@@H]23)cc1 | 10.1% (inactive) | -3.26 | 13.3 |
| C[C@@H]1CC=CC[C@H](c2ccc(F)cc2)NC(=O)[C@@H](Cc2ccccc2)N(C)C(=O)c2ccccc2O1 (mixture of isomers) | -2.82% (inactive) | -1.88 | -0.938 |
| CCC(=O)N1CC2(C1)[C@@H](c1ccc(C3=CCCC3)cc1)[C@@H](CO)N2C(=O)COC | 2.59% (inactive) | 3.57 | -0.983 |
| CCCNC(=O)N(C)C[C@@H]1Oc2ncc(C#CCc3ccccc3)cc2C(=O)N([C@@H](C)CO)C[C@H]1C | 5.53% (inactive) | 3.94 | 1.6 |
| COc1cccc(C#Cc2ccc3c(c2)[C@@H]2[C@@H](CCN2S(=O)(=O)c2ccc(C)cc2)[C@@H](CO)N3)c1 | 8.73% (inactive) | 11.9 | -3.21 |
| Cc1ccccc1-c1ccc([C@H]2[C@H](CO)N3C(=O)CN(C(=O)c4cccnc4)C[C@@H]23)cc1 | 6.89% (inactive) | 11.7 | -4.8 |
| CC(C)NC(=O)Nc1ccc2c(c1)C(=O)N(C)[C@H]1CC[C@H](CC(=O)NCc3ccc(F)cc3)O[C@H]1CO2 | -1.78% (inactive) | -0.912 | -0.872 |
| O=C(C[C@@H]1CC[C@H]2[C@@H](COC[C@H](O)CN2C(=O)Nc2ccccc2)O1)NCCc1ccncc1 | -0.33% (inactive) | 7.03 | -7.36 |
| CCC(=O)N1C[C@@H](O)COC[C@H]2O[C@H](CC(=O)NCC3CCCCC3)CC[C@@H]21 | 1.84% (inactive) | 0.272 | 1.57 |
| COCCN(C[C@H]1[C@@H](c2ccccc2)[C@H](CO)N1C(=O)C1CCC1)C(C)=O | -2.05% (inactive) | 5.46 | -7.51 |
| COCC(=O)N[C@@H]1C=C[C@@H](CC(=O)N2CCCCC2)O[C@@H]1CO | 6.06% (inactive) | -1.08 | 7.14 |
| COc1ccccc1S(=O)(=O)N1CC[C@H]2[C@@H](CO)N(C)c3ccc(C#Cc4ccccc4)cc3[C@H]21 | 8.89% (inactive) | 12.9 | -4.03 |
| CN1C(=O)c2cc(NC(=O)c3ccc(F)c(F)c3)ccc2OC[C@H]2O[C@@H](CC(=O)N3CCCCC3)CC[C@H]21 | -2.75% (inactive) | -1.85 | -0.906 |
| COc1ccc(NC(=O)N(C)C[C@@H]2OCc3cn(nn3)CCCC(=O)N([C@H](C)CO)C[C@H]2C)c(OC)c1 | -6.81% (inactive) | 4.76 | -11.6 |
